Results on eleven compounds are retold here after paper PMC5540273 (PLoS ONE, 2017).

Some test systems named below: PRKCQ; PRKD1; PRKD2; PRKD3; PRKG1; PRKG2; PRKX; PRP4; QSK; RAF1; RET; RIOK1; RIOK2; RIOK3; RIPK1; RIPK2; RIPK4; RIPK5.
Holding throughout (details): concentration: 1 μM, replicates: in singlicate; n = 1
The test system of another assay is T1, PRKR.
T1 construct: gene EIF2AK2

A further assay concerns T2, PYK2.
T2 construct: gene PTK2B
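Note: KINOMEscan kinase panel screen.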

In the case of `COc1cc2nccc(Nc3ccc(NC(=O)c4ccc(C)cc4)c(O)c3)c2cc1OC.Cl` [GW440132], the “%Inh” value in the assay on PRKCQ was determined as 16%; with PRKD1 it was 0%; in the assay on PRKD2 it was 0%; in the assay on PRKD3, 0%; in the assay on PRKG1, 0%; with PRKG2, 0%. The “%Inh” value is listed as 0% in the assay on PRKR; 18% in the assay on PRKX; 2% with PRP4; 12% in the assay with PYK2; 2% in the assay on QSK; 5% in the assay on RAF1. The “%Inh” value in the assay with RET came out at 49%; in the assay on RIOK1 it was 46%; in the assay on RIOK2, 13%; in the assay with RIOK3 it was 0%; in the assay on RIPK1, 4%; with RIPK2 it was 17%. Further, the “%Inh” value with RIPK4 and in the assay on RIPK5 was 0% each time.
Turning to `Cc1ccccc1-n1cnc2c(N)ncnc21` [SKF-97510], the “%Inh” value in the assay with PRKCQ is on record as 0%; in the assay on PRKD1, 0%; in the assay on PRKD2 it was 0%; in the assay with PRKD3 it was 4%; in the assay with PRKG1, 0%; in the assay with PRKG2 it was 0%. The “%Inh” value in the assay on PRKR, in the assay on PRKX, in the assay on PRP4, in the assay with PYK2, in the assay with QSK and in the assay with RAF1 was 0% each time. Moreover, the “%Inh” value in the assay on RET is 17%; with RIOK1 it was 0%; in the assay with RIOK2 it was 0%; in the assay on RIOK3, 0%; in the assay with RIPK1 it was 10%; with RIPK2 it was 0%. Moreover, the “%Inh” value with RIPK4 and in the assay on RIPK5 was 0% each time.
For `Cc1ccc(NC(=O)Nc2cccc(Cl)c2)cc1-c1ccc(C(=O)Nc2ccncc2)cc1` [GSK1398468], the “%Inh” value with PRKCQ is listed as 11%; in the assay with PRKD1, 0%; with PRKD2 it was 1%; in the assay with PRKD3 it was 22%; in the assay on PRKG1, 1%; with PRKG2 it was 0%. The “%Inh” value with PRKR came out at 1%; in the assay on PRKX, 80%; in the assay with PRP4, 47%; with PYK2 it was 0%; with QSK, 0%; in the assay on RAF1, 91.4%. In addition, the “%Inh” value with RET worked out at 1%; in the assay with RIOK1, 40%; in the assay with RIOK2, 0%; in the assay with RIOK3, 59%; with RIPK1 it was 5%; in the assay with RIPK2, 6%. Moreover, the results for the “%Inh” value in the assay with RIPK4 and in the assay on RIPK5 were 22% and 0%, respectively.
For `Nc1nc(-c2nccs2)c(-c2ccnc3ccccc23)s1` [GW693542], the “%Inh” value in the assay on PRKCQ amounted to 39%; with PRKD1 it was 42%; in the assay on PRKD2, 14%; in the assay with PRKD3 it was 12%; in the assay on PRKG1, 8%; in the assay with PRKG2, 0%. Besides, the “%Inh” value in the assay on PRKR is recorded as 0%; in the assay with PRKX, 10%; in the assay with PRP4, 20%; in the assay on PYK2, 16%; in the assay on QSK, 0%; with RAF1 it was 15%. In addition, the “%Inh” value with RET was determined as 37%; in the assay with RIOK1, 24%; in the assay with RIOK2 it was 6%; in the assay with RIOK3 it was 38%; in the assay with RIPK1, 0%; in the assay on RIPK2, 14%. Moreover, the “%Inh” value in the assay with RIPK4 stood at 5%; with RIPK5, 0%.
`C[C@@H]1CCCCN1c1cc(-c2ccc3c(N)n[nH]c3c2)nc(N)n1` [GSK2258759]: the “%Inh” value in the assay with PRKCQ amounted to 0%; with PRKD1, 0%; in the assay with PRKD2 it was 3%; with PRKD3, 0%; in the assay with PRKG1, 0%; with PRKG2 it was 14%. In addition, the “%Inh” value in the assay on PRKR was 21%; with PRKX, 15%; in the assay with PRP4 it was 1%; with PYK2, 0%; in the assay on QSK it was 0%; in the assay on RAF1 it was 3%. The “%Inh” value is 6% in the assay with RET; 47% with RIOK1; 1% in the assay with RIOK2; 19% in the assay on RIOK3; 0% in the assay on RIPK1; 11% in the assay with RIPK2. Besides, the results for the “%Inh” value in the assay on RIPK4 and in the assay with RIPK5 were 20% and 0%, respectively.
For `Cc1cccc(-c2nc(Nc3ccncc3)c3ccccc3n2)n1` [GW855857], the “%Inh” value stood at 0% with PRKCQ; 86% in the assay on PRKD1; 99% with PRKD2; 69% in the assay on PRKD3; 7% in the assay on PRKG1; 0% in the assay on PRKG2. Further, the “%Inh” value in the assay on PRKR was determined as 2%; in the assay on PRKX, 0%; in the assay on PRP4, 17%; in the assay with PYK2, 4%; in the assay on QSK, 0%; with RAF1, 39%. The “%Inh” value in the assay on RET amounted to 9%; in the assay with RIOK1, 0%; in the assay on RIOK2 it was 0%; in the assay with RIOK3, 35%; in the assay with RIPK1, 4%; in the assay with RIPK2 it was 71%. Also, the “%Inh” value in the assay on RIPK4 and in the assay on RIPK5 was 0% throughout.
Turning to `Cn1ccc2ncnc(Oc3ccc(Nc4nc5ccccc5[nH]4)cc3)c21`, the “%Inh” value came to 0% with PRKCQ; 44% with PRKD1; 8% in the assay on PRKD2; 0% in the assay on PRKD3; 0% in the assay with PRKG1; 0% in the assay with PRKG2. In addition, the “%Inh” value stood at 0% in the assay with PRKR; 3% in the assay on PRKX; 25% in the assay on PRP4; 41% in the assay on PYK2; 0% in the assay on QSK; 0% in the assay on RAF1. Besides, the “%Inh” value with RET, in the assay with RIOK1, in the assay with RIOK2, in the assay with RIOK3, in the assay with RIPK1 and in the assay with RIPK2 was 0% in each case. Also, the “%Inh” value with RIPK4 and in the assay on RIPK5 was 0% throughout.
`O=C1NC(=O)C(N2CCc3ccccc32)=C1c1ccccc1Cl` [SB-373598]: the “%Inh” value with PRKCQ came to 7%; with PRKD1, 12%; in the assay on PRKD2, 3%; in the assay with PRKD3, 0%; in the assay with PRKG1, 36%; in the assay with PRKG2 it was 12%. For the same compound, the “%Inh” value was 5% in the assay with PRKR; 12% with PRKX; 0% in the assay on PRP4; 0% in the assay on PYK2; 4% with QSK; 25% in the assay on RAF1. The “%Inh” value in the assay on RET is 3%; in the assay with RIOK1, 19%; with RIOK2, 4%; in the assay on RIOK3 it was 1%; in the assay with RIPK1 it was 0%; in the assay with RIPK2, 10%. In addition, the “%Inh” value was 12% in the assay with RIPK4 and 0% with RIPK5.
Take `O=C(Nc1ccccc1)Nc1cccc(Oc2ccc3nccn3n2)c1`: the “%Inh” value in the assay with PRKCQ was found to be 10%; in the assay on PRKD1 it was 0%; in the assay with PRKD2 it was 7%; with PRKD3, 0%; in the assay on PRKG1, 4%; with PRKG2 it was 0%. Moreover, the “%Inh” value in the assay on PRKR was found to be 0%; with PRKX, 0%; in the assay with PRP4 it was 26%; in the assay on PYK2 it was 60%; in the assay with QSK it was 0%; in the assay on RAF1 it was 21%. In addition, the “%Inh” value is listed as 8% in the assay with RET; 48% in the assay with RIOK1; 0% in the assay with RIOK2; 15% in the assay on RIOK3; 2% with RIPK1; 0% in the assay on RIPK2. Moreover, the “%Inh” value in the assay with RIPK4 and with RIPK5 was 0% in each case.
On to `COc1ccc(CNC(=O)NC2CCN(c3ccnc(Nc4cc(OC)c(OC)c(OC)c4)n3)C2)cc1` (stereo not shown) [GSK1379748], for which the “%Inh” value was 0% in the assay on PRKCQ; 0% with PRKD1; 0% in the assay with PRKD2; 0% with PRKD3; 0% with PRKG1; 11% in the assay on PRKG2. Also, the “%Inh” value in the assay with PRKR was found to be 14%; with PRKX, 17%; with PRP4 it was 43%; in the assay with PYK2, 0%; in the assay with QSK, 0%; in the assay on RAF1, 0%. The “%Inh” value with RET worked out at 0%; with RIOK1 it was 35%; in the assay with RIOK2, 0%; in the assay on RIOK3 it was 32%; with RIPK1 it was 17%; in the assay on RIPK2 it was 16%. The entries for the “%Inh” value with RIPK4 and in the assay on RIPK5 were 28% and 48%, respectively.
With `O=S(=O)(c1ccc(-c2ccnc3[nH]ccc23)cc1)N1CCCC1` [GSK846226], the “%Inh” value was determined as 0% in the assay on PRKCQ; 0% in the assay on PRKD1; 3% in the assay on PRKD2; 0% in the assay on PRKD3; 36% with PRKG1; 14% with PRKG2. Moreover, the “%Inh” value in the assay on PRKR stood at 21%; in the assay on PRKX, 28%; in the assay on PRP4, 8%; with PYK2 it was 0%; with QSK, 0%; with RAF1, 0%. The “%Inh” value with RET was 7%; in the assay with RIOK1 it was 86%; with RIOK2, 85%; with RIOK3, 89%; with RIPK1, 8%; with RIPK2 it was 5%. Besides, the “%Inh” value is reported as 8% in the assay with RIPK4 and 16% in the assay on RIPK5.
